# NADH coupling – inhibitors of PK/LDH coupling enzymes, profiling panel, artefact control, biochemical, MLSMR library; IC50, µM (doses to about 10 µM), without a hit: at the top dose inhibition; actives 0.02% (n = 65,000); AID 774, 2007; coupled PK/LDH NADH assays, four targets;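 active = single-dose screening hits from any of four coupled enzyme assays that gave an IC50 when retested across doses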;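 also: the DPM-DC format reads NADH fluorescence rather than 340 nm absorbance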
# Spn DPM-DC inh – S. pneumoniae DPM-DC inhibitors, primary screen, biochemical, PK/LDH-coupled NADH fluorescence | diphosphomevalonate decarboxylase (Streptococcus pneumoniae D39) | purified DPM-DC | calls only at 10 µM | actives 0.49% (n = 65,000);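 active = the 320 compounds with the highest percent inhibition in the single-dose primary screen, excluding strongly autofluorescent ones, cut at about 32% in these data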;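 also: kinetic rate of NADH fluorescence loss reporting ADP formed by the decarboxylase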
# MK inhibit – S. pneumoniae MK inhibitors, primary screen, biochemical, PK/LDH-coupled NADH absorbance | mevalonate kinase [Streptococcus pneumoniae D39] | purified MK, PK/LDH-coupled NADH absorbance 340 nm | inhibition, % at 10 µM | actives 0.48% (n = 65,000);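 active = ranked among the strongest by inhibition in the single 10 µM screen, a fixed top-ranked set picked for dose follow-up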
# A340 absorber – compound light absorbance at 340 nm, profiling panel, artefact control, biochemical, MLSMR library, data from PS, PMK, MK assays; compound absorbance at 340 nm, fold over control; fold change at 10 µM; 65,000 tested, under 10 active; AID 708, 2007;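 active = at 10 µM dose, initial 340 nm absorbance at least 2 fold that of control wells; inactive = change under 2 fold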;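 also: initial absorbance extrapolated from kinetic A340 decline of NADH oxidation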
# Fluor 339 460 – intrinsic fluorescence of library compounds, ex339/em460 – biochemical, MLSMR library, data from DPM-DC assay, artefact control, profiling panel. compound autofluorescence, ex339/em460 nm, NADH buffer; stronger effect = higher value; 1 = no-compound wells, NADH background. fluorescence fold increase at 10 µM. actives 5.5% (n = 65,000);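 active = at 10 µM, mean starting fluorescence two-fold or more over control wells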;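 also: signal is the first read of a kinetic run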
# Spn PMK inh – S. pneumoniae PMK inhibitors, primary screen, biochemical, mevalonate pathway, pilot trial included; actives 0.49% (n = 65,000); phosphomevalonate kinase (Streptococcus pneumoniae D39); purified PMK, PK/LDH-coupled NADH absorbance 340 nm; inhibition, % at 10 µM;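 active = top-ranked compounds by inhibition in the single 10 µM screen, taking a fixed number of the strongest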;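 also: 0% = full reaction with DMSO carrier and 100% = background rate without enzyme reaction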
# Active calls of the source: *; i = inactive; · = no result given; + = active, no number. Rows were chosen to be rich in hits. Some 6.8% of all compounds tested hit in one or more screens of this group.
SMILES,NADH coupling,Spn DPM-DC inh,MK inhibit,A340 absorber,Fluor 339 460,Spn PMK inh
Cc1noc(C)c1CSc1nnc2c(C)cc3ccccc3n12,4%,i,5,1,1,3
OCCNc1ncnc2c1c(-c1ccccc1)c(-c1ccccc1)n2Cc1ccco1,6%,+,0,0.99,1.4,5
Cc1ccc(C2NC(=O)c3c(sc4c3CCN(C)C4)N2)o1 (centres undefined),9%,i,5,1.1,1.6,7
CC(=O)N(Cc1ccco1)C1(C(=O)NC2CCCCC2)CCCCC1,5%,i,8,1,1.2,6
Nc1cccc(-c2nc3ccccc3[nH]2)c1,2%,·,3,0.99,2.2*,0
Cc1cc(NCCCN2CCOCC2)n2nc(C)c(-c3ccccc3)c2n1,11%,i,10,1,1.5,13
Cc1ccc(S(=O)(=O)N2CCN(c3nc(C)c4c(c3C#N)CC(C)(C)OC4)CC2)cc1,5%,i,8,1.1,1.4,5
Cc1ccc(CN(CC(=O)NCCc2ccccc2)C(=O)CCCC(=O)Nc2cc(C)on2)cc1,7%,i,7,1,1.1,14
CCN(CC)c1ccc(C2C(C(=O)OC)=C(C)NC(C)=C2C(=O)OC)cc1,9%,i,8,1.1,1.2,10
CCc1cc(C(=O)Cc2ccc(F)cc2)c(O)cc1O,4%,i,6,1.1,1,4
O=C(c1cc2c(=O)oc3ccccc3c2s1)N1CCN(c2ncccn2)CC1,6%,i,0,1,1.1,17
Cc1csc(NC(=O)c2cc3c(s2)-c2ccccc2OC3)n1,1%,·,7,1,2.5*,0
COc1ccc2[nH]c(=O)c(CN(C(=O)C3CCCO3)c3ccc(C)cc3)cc2c1 (centres undefined),17%,i,11,1.1,2.9*,15
Cc1nnc(NC(=O)C(C)Oc2ccc3c(C)cc(=O)oc3c2)s1 (centres undefined),6%,i,1,1.1,1.5,10
CCOC(=O)C(C(C)=O)c1c(Br)c(O)c(O)c2c(C(=O)c3ccc(C)cc3)coc12 (centres undefined),0%,i,0,1.1,1.1,1
O=C(O)c1cc(NCc2cccs2)ccc1N1CCOCC1,5%,i,9,1,2.4*,4
Cc1nn(-c2ccccc2)c2sc(C(=O)OCC(=O)N3CCCCC3)cc12,8%,·,5,1,4*,10
CCCCOn1c(C)c(C(=O)OCC)c2c3nonc3ccc21,2%,i,0,0.99,2.6*,14
CCCc1cc(=O)[nH]c(SCC(=O)Nc2cc3c(cc2C(C)=O)OCO3)n1,16%,i,12,1.1,2.1*,5
O=C1CC(c2cccnc2)c2cc3c(cc2N1)OCO3 (centres undefined),5%,+,12,1,1.1,10
Fc1ccc(COc2ccc(/C=N/n3cnnc3)cc2)cc1,4%,i,3,1.1,1.2,10
CCOC(=O)N1CCC(NC(=O)c2ccc(CS(=O)(=O)c3ccc(OC)cc3)o2)CC1,6%,i,3,1,1.1,14
CCOC(=O)C1CCN(c2nc3cc(OC)ccc3cc2C#N)CC1,9%,i,7,0.99,2.1*,12
COc1ccc(C(=O)Nc2ccccc2C(=O)NC(C(=O)NCc2ccco2)C(C)C)cc1 (centres undefined),16%,i,10,1,1.7,28*
Cn1c(=O)c2c(nc(CN3CCN(c4ccc(F)cc4)CC3)n2Cc2ccccc2F)n(C)c1=O,0%,i,1,0.99,1.2,0
CC1CN(c2oc(-c3cccs3)nc2C#N)CC(C)O1 (centres undefined),7%,·,0,1.1,2.4*,14
COc1ccc(-c2nnc3sc(-c4ccco4)nn23)cc1OC,6%,i,8,1,1.1,10
COc1cc(C)c(S(=O)(=O)NCc2cccs2)cc1C,4%,i,10,1.1,1.1,3

# Screens (PubChem)
